Tau fibril FP: blocks human tau fibril formation measured by polarization; P10636; K18 P301L tau heparin fibrillization, Alexa594 FP, 6 h; Potency, µM (doses to about 57.7 µM), for inactives: at the highest dose activity, negative = inhibition, hits mostly inhibitors; 280,000 compounds, 0.39% hits; AID 1468; also: nearly all actives have a fitted effect of over 55% in size
Target sequence (P10636 561-689 P618L limits assumed): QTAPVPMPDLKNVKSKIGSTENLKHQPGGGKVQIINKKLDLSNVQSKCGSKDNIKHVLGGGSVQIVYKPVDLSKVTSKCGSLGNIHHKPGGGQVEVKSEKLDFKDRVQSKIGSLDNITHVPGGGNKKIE
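Read-out: fluorescence polarization of Alexa 594-labeled tau (0.24 uM), 555 nm excitation, 632 nm emission. Mixtures held 15 uM unlabeled K18 P301L, compound and 20 uM heparin, pH 7 acetate buffer, incubated 6 hr at 37 C.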
Luc counter: Kinase-Glo luciferase inhibition (counter-screen) | Kinase-Glo luciferase, ATP luminescence, 8 min | AID 1379 | 200,000 compounds, 0.28% hits | Potency, µM (highest dose often 38.3 µM), inactives show top-dose activity change, negative = inhibition, most hits filed as inhibitors; also: nearly all actives have a fitted effect of over 60% in size
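Compounds were added to a substrate mix at pH 7.2 (50 mM imidazole, 10 uM ATP, within the enzyme's linear range), followed by Kinase-Glo detection reagent; luminescence was measured after 8 minutes at ambient temperature.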
NPSR antag: blocks cAMP signaling of the human neuropeptide S receptor | 220,000 compounds, 1% hits | Q6W5P4 | Potency, µM (titrated, usually from 38.3 µM), for the others: at the highest dose activity change, negative = inhibition, most hits filed as inhibitors | CHO-NPSR cells, cAMP TR-FRET, antagonist mode; also: nearly all actives have a fitted effect of over 50% in size
Target sequence (Q6W5P4 whole entry, looked up): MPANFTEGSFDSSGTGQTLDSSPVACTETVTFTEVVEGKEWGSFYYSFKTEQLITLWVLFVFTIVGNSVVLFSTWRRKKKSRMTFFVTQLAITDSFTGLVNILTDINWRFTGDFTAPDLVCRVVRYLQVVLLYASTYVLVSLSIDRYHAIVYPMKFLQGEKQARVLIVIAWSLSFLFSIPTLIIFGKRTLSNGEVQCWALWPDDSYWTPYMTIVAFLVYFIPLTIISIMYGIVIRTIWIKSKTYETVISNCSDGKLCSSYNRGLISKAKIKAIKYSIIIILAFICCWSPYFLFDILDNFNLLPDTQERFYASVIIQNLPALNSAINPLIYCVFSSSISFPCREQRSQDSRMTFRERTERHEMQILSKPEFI
Tau fluor counter: counter-screen for tau fibril formation inhibitors; 280,000 compounds, 0.93% hits; Potency, µM (titrated, usually from 57.7 µM), for the others: at the highest dose activity change, negative = decrease; tau K18 P301L Alexa594 fluorescence, heparin fibrillization; also: nearly all actives have a fitted effect of over 55% in size
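Human K18 P301L tau (15 uM unlabeled plus 0.24 uM Alexa 594-labeled, final) in 100 mM sodium acetate pH 7 was mixed with compound and 20 uM heparin and incubated 6 hr at 37 C.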
Tau ThT inhib: blocks human tau fibril formation measured by thioflavin T; 270,000 compounds, 2.1% hits; AID 1460; Potency, µM (doses to about 57.4 µM), for inactives: at the top dose activity, negative = inhibition, most hits filed as inhibitors; recombinant tau K18 P301L, heparin-induced fibrillization, ThT fluorescence; P10636; also: nearly all actives have a fitted effect of over 55% in size
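ThT emission at 510 nm, taken 1 hr after adding 30 uM dye, quantifies aggregates formed when 20 uM heparin acts on human tau K18 P301L for 6 hr at 37 C.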
Numbers without * were called inactive; ? = inconclusive; · = not tested or not shown; [ ] = remark or other dose. Hits are enriched below; roughly 3.3% of the tested compounds scored in any of these assays. Calls follow the shape of the dose curve; as a rule, active = well fitted curve in the direction sought with a large enough effect; inconclusive = small, poorly fitted or top-dose-only effect, or another doubt; inactive = no such curve, though single readings can be large; an effect the other way counts as inactive or inconclusive. % is scaled to controls: 0 for no effect and ±100 for the full control effect; potency is read from the fitted curve at half-maximal effect.

SMILES	Tau fibril FP	Luc counter	NPSR antag	Tau fluor counter	Tau ThT inhib
Cc1cccc2cc3c(N)c(C#N)sc3nc12	?	10%	13%[46.1 µM]	?	13µM*
Cc1ccc(Nc2c(-c3c[nH]c4ccccc34)nc3cc(C)ccn23)cc1	3%	·	·	11µM*[quencher]	?
COc1ccc(Nc2nc(-c3c(C)nc4ncccn34)cs2)cc1	-2%	1%	-8%	?	8.9µM*
C=CCc1cccc2cc(C(=O)NCCc3c(C)[nH]c4c(C)cccc34)c(=O)oc12	6%	·	·	?	?
COc1ccc2ccccc2c1/C=N/NC(=O)c1sc(N)c(C#N)c1C	8%	1%	-10%	?	?
CC(C)=CCc1c2c(c3occ(-c4ccc(O)cc4)c(=O)c3c1O)C=CC(C)(C)O2	22µM*	-2%	?	3.2µM*[quencher]	?
CCc1ccc2[nH]c(O)c(N=Nc3nc(-c4ccccc4)cs3)c2c1	10%	2%	-17%[46.1 µM]	?	4.5µM*
CC(C)NC(=O)N1CCC2(CC1)CCN(C(=O)c1cnccn1)CC2	·	-1%	·	·	·
Nc1nc(Nc2cccc(Cl)c2)sc1C(=O)c1ccc(F)cc1	?	·	·	8.9µM*[quencher]	?
N#Cc1c(Sc2ncc(C(F)(F)F)cc2Cl)nsc1C/C=N\OCc1c(F)cccc1Cl	-6%	-1%	10µM*	?	?
CCN1C(=O)/C(=C2/C=Cc3cc(C)ccc3N2CC)N(C)C1=S	14%	10µM*	-50%	-28%	?
O=C(Nc1ccccc1)N1CCC2(CC1)CCN(C(=O)c1ccncc1)CC2	·	-4%	·	·	·
Cn1c(SCc2ccc(C(F)(F)F)cc2)nc2c([nH]c3ccccc32)c1=O	-8%	·	·	-14%	-3%
CC(=O)NC(c1ccccc1)c1cc([N+](=O)[O-])c2cccnc2c1O (stereo not drawn)	?	5%	-12%	-14%	10µM*
CCOC(=O)/C=C(C)\C=C\c1c[nH]c2ccccc12	15%	·	-21%	14µM*[quencher]	?
Cc1cc(N)c2ccccc2[n+]1CCCCCCCCCCCCCC[n+]1c(C)cc(N)c2ccccc21	2%	-6%	16µM*	2%	?
CCOc1cc(/C=C2\C(=O)N(CCc3ccc(OC)c(OC)c3)C(C)=C2C(=O)OC)ccc1O	?	-2%	13%	?	28µM*
CC1=NN(c2nc(-c3ccc(C)cc3)cs2)C(=O)C1N=Nc1cccc(C)c1 (stereo not drawn)	?	-2%	-18%	-28%	2µM*
Oc1ccccc1N=Nc1ccccc1O	12%	-2%	-4%	-11%	?
NC(=O)c1ccc(N2CCN(c3ncc(C(F)(F)F)cc3Cl)CC2)cc1	-1%	·	4%	-16%	?
CCOc1ccc2[nH]c(=O)c(C(c3nnnn3Cc3ccco3)N3CCN(C)CC3)cc2c1 (stereo not drawn)	?	-5%	?	-19%	14µM*
COc1ccc(NC(=S)NC(NC(=O)CCl)C(Cl)(Cl)Cl)c([N+](=O)[O-])c1 (stereo not drawn)	-11%	·	22%	?	16µM*
CCc1cc(/C(Cc2ccccn2)=N\O)c(O)cc1O	8%	-3%	-10%[46.1 µM]	-19%	-12%
CCOc1ccc(-n2c(=O)c3c(C)c(C(=O)N(C)C)sc3n(Cc3cc(C)ccc3C)c2=O)cc1	1%	·	·	-1%	-3%
Cc1[nH]c2ccccc2c1/C=N/NC(=O)c1cc(-c2ccccc2)n[nH]1	?	·	-30%	16µM*[quencher]	·
SMILES	Tau fibril FP	Luc counter	NPSR antag	Tau fluor counter	Tau ThT inhib
COc1ccc(Nc2nc(N/N=C/c3ccc(N(C)C)cc3)nc(C)c2[N+](=O)[O-])cc1	9%	-3%	18%	11µM*[quencher]	3.2µM*
COc1ccccc1-n1c(SCC(=O)NC2CCS(=O)(=O)C2)nc2cc([N+](=O)[O-])ccc21 (stereo not drawn)	5%	1%	1%	-16%	-1%
CN(C)c1ccc(C(=O)/C=C/c2ccco2)cc1	-5%	-12%	-18%	-26%	10µM*
CC(=O)OCCNc1cc(N2CCN(C)CC2)c2noc3c2c1C(=O)c1ccccc1-3	?	-11%	10µM*	?	28µM*
N#CC(c1ccc(Cl)cc1)c1ccc2c(C(F)(F)F)cc(C(F)(F)F)nc2n1 (stereo not drawn)	5%	-12%	6.3µM*	?	?
N=C1c2ccccc2CN1c1ccc(N2CCOCC2)c(S(=O)(=O)Nc2ccc(Cl)cc2)c1	?	·	?	-26%	32µM*
O=C(Cn1c(=O)n(-c2ccccc2)c(=O)c2ccc(C(=O)NCc3ccc4c(c3)OCO4)cc21)Nc1ccc(F)c(Cl)c1	25µM*	·	·	-25%	6%
CCOC(=O)c1c2c(n3ccccc13)C(=O)c1ccccc1C2=O	·	-3%[7.66 µM]	·	·	·
NC(N)=Nc1ccc(-c2ccc(N=C(N)N)cc2)cc1	·	0%[7.66 µM]	·	·	·
Cn1nc(C(=O)Nc2ccc3c(c2)OCCO3)cc1C(=O)O	10%	11µM*	8%	1%	-9%
CCOC(=O)c1ccc2c(c1)N(CC(=O)N(C)c1ccccc1)C(=O)c1ccccc1S2	2%	·	·	4%	-7%
O=C(O)c1cccc(NC(=O)c2cccc(S(=O)(=O)Nc3cccc(C(=O)O)c3)c2)c1	-12%	·	·	-2%	-1%
CNc1ncnc2c1ncn2[C@H]1C[C@H](O)[C@@H](CO)O1	-1%	·	·	2%	1%
Cc1cc(C)c(NC(=O)CCCN2C(=O)COc3ccc(C)cc32)c(C)c1	-5%	·	·	-12%	-6%
COc1ccc(-n2nc([N+](=O)[O-])c(=NCc3ccco3)n2O)cc1	1%	·	3%	-29%	10µM*
CCOC(=O)c1sc(N/N=C/c2ccccc2)nc1C	-3%	-3%	-6%	?	?
Nc1ccc(-c2nc3cc(N)ccc3s2)cc1	-1%	-17%	20%	?	14µM*
CN(c1ccc(O)cc1)c1nc(-c2cccs2)cs1	4%[2.34 µM]	-4%	1%	5%[2.34 µM]	-2%
O=c1oc(-c2ccco2)nc2ccccc12	4%	7%	?	-2%	-14%
Cc1cccc(-c2nc3scc(CCNS(=O)(=O)c4ccc(Oc5ccccc5)cc4)n3n2)c1	?	·	·	-17%	2%
Cc1ccc(NC(=O)C(C)Sc2nc(-c3ccccc3)c(C#N)c(=O)[nH]2)c(C)c1 (stereo not drawn)	0%	·	·	-2%	0%
N#CCCCN1C(=O)C(=C(C#N)C#N)c2ccccc21	?	-6%	56%	?	32µM*
CC1(C)C=Cc2c(c3c(c4c(=O)c(-c5ccc(O)cc5)coc24)OC(C)(C)CC3)O1	?	0%	?	?	?
COc1ccc2nc(NC(=S)NC(=O)c3ccco3)sc2c1	3%	-3%	-6%	-18%	?
